Shown are actives, neighbours in structure and some others; about 27% of the full set was active somewhere.
CYP2C9 inh: human CYP2C9 inhibition; CYP2C9 Supersomes, luciferin-H conversion, luminescence; inhibition, % at 5 µM; 96,000 compounds, 20% hits; AID 777;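 active = blocking of liver enzyme CYP2C9 beyond about 50% at 5 µM, limit read from the data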
CYP2C19 activ: increases human CYP2C19 enzyme activity; P33261; recombinant CYP2C19, luciferin-H EGE luminescence; stronger effect = higher value; 0 = fully inhibited enzyme, 1 = untreated enzyme; activation factor at 5 µM; 96,000 tested, under 10 active; AID 1025;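 active = activation factor of at least 2 at 5 µM in the primary screen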;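 also: 0 = wells with 2.5 mM tranylcypromine and 1 = vehicle-only wells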
Target sequence (P33261 whole entry, looked up): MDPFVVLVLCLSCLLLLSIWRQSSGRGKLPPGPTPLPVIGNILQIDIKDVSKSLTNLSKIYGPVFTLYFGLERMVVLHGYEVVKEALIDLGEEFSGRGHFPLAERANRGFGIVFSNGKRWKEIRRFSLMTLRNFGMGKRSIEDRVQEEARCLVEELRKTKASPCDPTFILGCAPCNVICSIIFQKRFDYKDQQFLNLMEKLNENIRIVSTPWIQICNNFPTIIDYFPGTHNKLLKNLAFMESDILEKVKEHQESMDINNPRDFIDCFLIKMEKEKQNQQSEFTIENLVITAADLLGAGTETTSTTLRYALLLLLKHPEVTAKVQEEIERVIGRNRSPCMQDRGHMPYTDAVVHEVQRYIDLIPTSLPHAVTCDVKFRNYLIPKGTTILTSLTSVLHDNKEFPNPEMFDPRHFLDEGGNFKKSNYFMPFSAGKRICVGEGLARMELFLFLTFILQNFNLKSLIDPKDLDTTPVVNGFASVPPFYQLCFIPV
CYP2C9 activ: increases human cytochrome P450 2C9 activity. P11712. recombinant CYP2C9, luciferin-H conversion, luminescence; stronger effect = higher value; factor 1 = untreated enzyme, 0 = blocked. activation factor at 5 µM. 96,000 compounds, 1.4% hits. AID 1024;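 active = activation factor of 2 or more for CYP2C9 at a 5 µM dose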;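 also: 0 = sulfaphenazole-blocked wells and 1 = vehicle-only wells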
Cav32 inh: inhibitors of human Cav3.2 T-type calcium channel | O95180 | Cav3.2-expressing cells, Fluo-4 calcium fluorescence FDSS; stronger effect = lower value | B-score at 10 µM | 100,000 compounds, 4% hits | AID 449739;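 active = single-dose well whose peak fluorescence ratio is a statistical outlier from its plate by either plate-standardised score or position-corrected B-score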
CYP2C19 inhib: human CYP2C19 inhibition | AID 778 | 96,000 compounds, 21% hits | inhibition, % at 5 µM | CYP2C19 Supersomes, luciferin-H EGE luminescence, 30 min;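 active = CYP2C19 inhibition above a set limit at 5 µM in the primary screen, cut at about 50% in these data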;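 also: plate controls were negative control wells for no effect and 2.5 mM tranylcypromine positive control for full effect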
* marks the source's active call; other numbers are inactive results.

How did O=C(Nc1cccc2c1CCCC2)C1CCCN(S(=O)(=O)c2cccc3nonc23)C1 (centres undefined) do in these assays?
CYP2C9 inh: 15.5; CYP2C19 activ: 0.9; CYP2C9 activ: 0.8; Cav32 inh: 0.277; CYP2C19 inhib: 7.6

What do the screens show for `COc1cccc(NS(=O)(=O)c2c(C)cc(C)cc2C)c1`?
CYP2C9 inh: 57.5*; CYP2C19 activ: 0; CYP2C9 activ: 0.4; Cav32 inh: -1.75; CYP2C19 inhib: 100.0*

How did CS(=O)c1ccccc1-c1nc(-c2cc(C(F)(F)F)cc(C(F)(F)F)c2)no1 (centres undefined) do in these assays?
CYP2C9 inh: 10.2; CYP2C19 activ: 1; CYP2C9 activ: 0.9; CYP2C19 inhib: 3.0

Results for Cc1c2c([n+]3n1CCC3)CC(C)(C)CC2=O ?
CYP2C9 inh: -15.5; CYP2C19 activ: 1.2; CYP2C9 activ: 1.2; Cav32 inh: 0.00613; CYP2C19 inhib: -20.3

What do the screens show for `CN1CCN(S(=O)(=O)c2ccc(N(C)Cc3cccs3)nc2)CC1`?
CYP2C9 inh: -39.5; CYP2C19 activ: 1; CYP2C9 activ: 1.4; Cav32 inh: -0.378; CYP2C19 inhib: 4.1

What do the screens show for `CCOC(=O)/C(N)=C/c1ncc(C(F)(F)F)cc1Cl`?
CYP2C9 inh: 5.1; CYP2C19 activ: 1; CYP2C9 activ: 0.9; Cav32 inh: -0.0031; CYP2C19 inhib: -1.5

What do the screens show for `Cc1nnc(SCC(=O)Nc2ccc(N3CCOCC3)cc2)o1`?
CYP2C9 inh: -6.5; CYP2C19 activ: 1.1; CYP2C9 activ: 1.1; CYP2C19 inhib: -8.6

How did Cc1ccc(NC(=O)c2nc[nH]c2C(=O)NCC(=O)OC(C)(C)C)cc1 do in these assays?
Cav32 inh: -0.312

Results for Cc1cc(C(=O)COC(=O)c2ccccc2O)c(C)n1Cc1cccs1 ?
CYP2C9 inh: 49.2; CYP2C19 activ: 0.4; CYP2C9 activ: 0.5; Cav32 inh: -2.56; CYP2C19 inhib: 56.7*

What do the screens show for `CC(=O)Nc1ccc(S(=O)(=O)n2cnc3cc(C)c(C)cc32)cc1`?
CYP2C9 inh: 77.9*; CYP2C19 activ: 0; CYP2C9 activ: 0.2; CYP2C19 inhib: 99.5*

Results for Cn1cc(C(=O)c2ccc(Cl)cc2Cl)cc1C(=O)N/N=C(\N)COc1ccc(F)cc1 ?
CYP2C9 inh: 7.4; CYP2C19 activ: 0.8; CYP2C9 activ: 0.9; Cav32 inh: -6.12*; CYP2C19 inhib: 17.7

How did O=C(Nc1ccc(Cc2ccc(NC(=O)C3CC3)c(O)c2)cc1O)C1CC1 do in these assays?
CYP2C9 inh: 69.9*; CYP2C19 activ: 0.9; CYP2C9 activ: 0.3; Cav32 inh: -1.37; CYP2C19 inhib: 13.2

Results for O=c1c2ccccc2c(C=NC2CCS(=O)(=O)C2)c(O)n1-c1ccccc1 (centres undefined) ?
CYP2C9 inh: 13.8; CYP2C19 activ: 0.9; CYP2C9 activ: 0.9; Cav32 inh: -0.383; CYP2C19 inhib: 6.8

What do the screens show for `Cc1cccc(C)c1NC(=O)CSc1nc2ccccc2c(=O)[nH]1`?
CYP2C9 inh: 17.1; CYP2C19 activ: 0.7; CYP2C9 activ: 0.8; Cav32 inh: -0.00647; CYP2C19 inhib: 26.5

Results for CCOc1ccc(NCc2nnc(SCc3ccccc3Cl)n2-c2ccccc2)cc1 ?
CYP2C9 inh: 37.5; CYP2C19 activ: 0.5; CYP2C9 activ: 0.6; Cav32 inh: -4.22*; CYP2C19 inhib: 46.2

Results for CCOc1cc(CNc2ccccc2)cc(Br)c1OCc1ccccc1F ?
CYP2C9 inh: 54.2*; CYP2C19 activ: 0.7; CYP2C9 activ: 0.5; Cav32 inh: -1.51; CYP2C19 inhib: 30.2

How did O=C(CN1CCN(c2ccccn2)CC1)Nc1ccc2ccccc2c1 do in these assays?
CYP2C9 inh: 55.3*; CYP2C19 activ: 0.7; CYP2C9 activ: 0.4; CYP2C19 inhib: 27.8

How did CN(C)c1ccc(/C=N/c2cc(-c3ccccc3)nn2-c2ccccc2)cc1 do in these assays?
CYP2C9 inh: 52.2*; CYP2C19 activ: 1; CYP2C9 activ: 0.5; Cav32 inh: -0.0335; CYP2C19 inhib: 2.2

How did CCc1cc(C(=O)COc2ccccc2F)c(O)cc1O do in these assays?
CYP2C9 inh: 60.2*; CYP2C19 activ: 0; CYP2C9 activ: 0.4; Cav32 inh: -8.98*; CYP2C19 inhib: 95.8*

What do the screens show for `Cc1noc(C)c1C(=O)Nc1sc(C)c(-c2ccccc2)c1C#N`?
CYP2C9 inh: 76.1*; CYP2C19 activ: 0.4; CYP2C9 activ: 0.2; Cav32 inh: -3.86; CYP2C19 inhib: 61.7*

Results for O=S(=O)(c1ccc2c(c1)OCCO2)N1CCN(c2cccc(Cl)c2)CC1 ?
CYP2C9 inh: 57.9*; CYP2C19 activ: 0.1; CYP2C9 activ: 0.4; CYP2C19 inhib: 88.9*

What do the screens show for `O=S(=O)(c1ccc2nc(Cc3ccccc3)[nH]c2c1)N1CCOCC1`?
CYP2C9 inh: 47.4; CYP2C19 activ: 0.6; CYP2C9 activ: 0.5; Cav32 inh: 0.503; CYP2C19 inhib: 36.4

Results for CCCCN(C)Cc1c(C)[nH]c2ccc(OCC)cc2c1=O ?
CYP2C9 inh: 2.6; CYP2C19 activ: 1.2; CYP2C9 activ: 1; Cav32 inh: 1.19; CYP2C19 inhib: -15.4

What do the screens show for `c1ccc(-c2ccc(-c3nc(-c4ccccn4)no3)cc2)cc1`?
CYP2C9 inh: 23.8; CYP2C19 activ: 0.6; CYP2C9 activ: 0.8; Cav32 inh: 2.06; CYP2C19 inhib: 36.4

Results for Cc1cccc[n+]1CC(=O)Nc1ccc([N+](=O)[O-])cc1Cl ?
CYP2C9 inh: -23.2; CYP2C19 activ: 1.1; CYP2C9 activ: 1.2; Cav32 inh: 1.04; CYP2C19 inhib: -10.6

Results for Cc1ccc(NC2=NC(c3ccccc3)n3c(nc(C)cc3=O)N2)c(C)c1 (centres undefined) ?
CYP2C9 inh: 36.1; CYP2C19 activ: 0.2; CYP2C9 activ: 0.6; Cav32 inh: -0.742; CYP2C19 inhib: 82.6*

What do the screens show for `CC1(c2nnc(-c3cccc(Cl)c3)o2)CC(c2ccc(Br)cc2)=NO1` (centres undefined)?
Cav32 inh: -0.752

Results for CCOC(=O)c1sc(NC(=O)CSc2nc3c(cc2C#N)CCCCCC3)c(C#N)c1C ?
CYP2C9 inh: 68.2*; CYP2C19 activ: 0.8; CYP2C9 activ: 0.3; Cav32 inh: -3.88; CYP2C19 inhib: 16.5

What do the screens show for `COC(=O)Nc1ccc(S(=O)(=O)Nc2ccc(C)cc2)cc1`?
CYP2C9 inh: 17.1; CYP2C19 activ: 0.9; CYP2C9 activ: 0.8; Cav32 inh: 0.00937; CYP2C19 inhib: 7.4

Results for COCCNC(=O)CN(c1cccc(OC)c1)S(=O)(=O)c1ccc(C)cc1 ?
CYP2C9 inh: 40.2; CYP2C19 activ: 0.2; CYP2C9 activ: 0.6; CYP2C19 inhib: 76.0*

How did Cc1ccc(C)n1-c1ccc(C(=O)O)cc1 do in these assays?
CYP2C9 inh: 55.6*; CYP2C19 activ: 1; CYP2C9 activ: 0.4; Cav32 inh: 0.118; CYP2C19 inhib: 0.4

Results for O=C(NCc1cn(-c2ccccc2)nc1-c1ccccc1)c1cc([N+](=O)[O-])cc([N+](=O)[O-])c1 ?
CYP2C9 inh: 67.4*; CYP2C19 activ: 0.7; CYP2C9 activ: 0.3; CYP2C19 inhib: 30.8

How did COc1cc(OC)cc(C(=O)N[C@H](C(=O)Nc2ccccc2N2CCOCC2)C(C)C)c1 do in these assays?
CYP2C9 inh: 41.6; CYP2C19 activ: 0.5; CYP2C9 activ: 0.6; Cav32 inh: 0.0849; CYP2C19 inhib: 48.1

Compound activity as filed in PubChem.
